Source: PubChem BioAssay (National Center for Advancing Translational Sciences (NCATS))
Only some compounds are listed: those with a hit (about 9.9% of all), similar ones and a draw of the others.
IL1B secr inh – inflammasome signaling inhibition, IL-1 beta readout; THP-1 LPS/ATP IL-1B secretion, AlphaLISA, 16 h; hits give low values; activity change, % at 57.5 µM; 360,000 tested, 4.7% active; AID 743279; in the data active = activity change below about -50%; inconclusive = mostly about -30% to -49%; note: % is set by controls: 0 for no effect and ±100 for the full control effect
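THP-1 cells pretreated 1 hr with compounds (up to 57.5 uM final), then stimulated with LPS (250 ng/mL final) plus ATP (1.25 mM final); secreted IL-1B measured by AlphaLISA after 16 hr, decreased signal indicating inhibition.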
KB-V1 MDR tox – kills drug-selected multidrug resistant KB-V1 cells; KB-V1 MDR cells viability, CellTiter-Glo, 72 h; 400,000 tested, 3.4% active; Potency, µM (series often up to 46.1 µM), usual class: cytotoxic; note: potency is the fitted concentration of half-maximal effect; % is set by controls: 0 for no effect and ±100 for the full control effect; nearly all actives have a fitted effect of over 60% in size
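Potencies derive from concentration-effect curves fitted to normalized luminescence (CellTiter-Glo) of KB-V1 cells treated for 72 h at 37 degrees C in phenol-red-free DMEM containing 10% FBS.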
SW480 rereplic – inducers of DNA re-replication in SW480 colon cancer cells; SW480 DNA re-replication, Hoechst DNA content imaging, 48 h; Potency, µM (series often up to 46.1 µM), for the others: at the highest dose re-replication activation, usual class: activators; 340,000 tested, 1.8% active; AID 624297; note: potency is the fitted concentration of half-maximal effect; % of control where 0% means no effect; nearly all actives have a fitted effect of over 55% in size
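Treated cells incubate 48 hr (37 C, 5% CO2), are stained 40 min with Hoechst, and nuclear fluorescence is enumerated; a rise in nuclei with high DNA signal marks re-replication.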
KB-3-1 cytotox – kills parental KB-3-1 adenocarcinoma cells | KB-3-1 viability, CellTiter-Glo ATP luminescence, 72 h | Potency, µM (highest dose often 46.1 µM), actives largely listed as cytotoxic | 400,000 tested, 1.4% active; note: potency is the fitted concentration of half-maximal effect; % is set by controls: 0 for no effect and ±100 for the full control effect; nearly all actives have a fitted effect of over 60% in size
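Luminescent ATP read-out (CellTiter-Glo) measures survival of drug-naive KB-3-1 cells after 72 h compound exposure at 37 °C. Titration series was screened from lowest to highest concentration, with DMSO vehicle plates as background controls.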
MCF10A rereplic – inducers of DNA re-replication in MCF 10A breast cells; MCF 10A DNA re-replication, Hoechst nuclear intensity, 48 h; Potency, µM (doses to about 46.1 µM), for the others: at the highest dose activity, positive = re-replication, usual class: activators; 350,000 tested, 2.9% active; AID 624296; note: potency is the fitted concentration of half-maximal effect; % of control where 0% means no effect; nearly all actives have a fitted effect of over 50% in size
* marks the source's active call; other numbers are inactive results; i = inactive; ? = inconclusive; . = no result given; [ ] = dose if it differs, or a comment. Unless noted, calls come from the whole dose curve; as a rule, active = well fitted curve in the direction sought with a large enough effect; inconclusive = small, poorly fitted or top-dose-only effect, or another doubt; inactive = no such curve, though single readings can be large; an effect the other way counts as inactive or inconclusive.

SMILES | IL1B secr inh | KB-V1 MDR tox | SW480 rereplic | KB-3-1 cytotox | MCF10A rereplic
O=C(NCc1ccccc1Cl)NCc1noc2ccccc12 | . | i | . | i | .
CCN(CC)CCCNC(=O)c1cc2c(-c3ccc(Cl)cc3)nn(C)c2s1 | -81* | ? | ? | ? | -5%
O=C(c1ccco1)N(Cc1ccc([N+](=O)[O-])cc1)c1ccc(Cl)cc1 | -2 | ? | -6% | i | -5%
O=C(Nc1ccc2c(c1)OCCO2)c1cc(-c2ccccc2)nc2ccccc12 | -19 | i | 1% | i | 19%
CCc1nc(N2CCN(C(=O)CCl)CC2)c2c3c(sc2n1)CC(C)CC3 (stereo not given) | -96* | ? | ? | ? | ?
O=C(/C=C/c1ccccc1)NCc1ccco1 | -18 | i | 16% | i | 0%
CCSc1ccccc1C(=O)NC1CCCCC1 | -13 | i | -5% | i | 0%
CCCCCN1CC(=O)N2Cc3[nH]c4ccccc4c3C[C@H]2C1=O | -59* | i | -3% | i | 4%
Cc1ccc2nccnc2c1 | . | 16µM* | . | ? | .
C/C(=N\NC(=O)CSCc1ccc([N+](=O)[O-])cc1)c1ccccc1O | 24 | 21µM* | ? | i | 0%
Fc1ccc(Cc2nnc(-c3cccs3)o2)cc1 | 1 | i | -5% | i | -4%
O=C(c1noc2c1CCCCC2)N1CCN(C(c2ccccc2)c2ccccc2)CC1 | 0 | i | -1% | i | 3%
Cc1ccccc1CSCC(=O)Nc1c(C)n(C)n(-c2ccccc2)c1=O | i | 18µM* | -9% | i | 2%
Nc1nc2c(ncn2C2C[C@H](O)[C@@H](CO)O2)c(=O)[nH]1 (stereo not given in full) | 10 | i | 0% | i | 2%
CC(/C=N/n1c(-c2cccnc2)n[nH]c1=S)=C\c1ccccc1 | 0 | 16µM* | -10% | i | 12%
Cc1cc2c(cc1C)C(c1cc(Br)ccc1F)CC(=O)N2 (stereo not given) | 2 | 13µM* | ? | 8.2µM* | 7.3µM*
Cc1ccc(NC(=O)c2cc(-c3ccccc3)nn2-c2ccccc2)cc1 | ? | 21µM* | 28% | ? | 21µM*
CC(C)OCCCNC(=O)c1c(N)n(/N=C/c2ccccn2)c2nc3ccccc3nc12 | -10 | ? | 21µM* | i | 4.1µM*
CCCn1c(NC(=O)c2ccc([N+](=O)[O-])o2)nc2ccccc21 | -20 | ? | 21µM* | i | ?
O=C(Nc1cccc(S(=O)(=O)N2CCOCC2)c1)c1ccc2c(=O)n3c(nc2c1)CCCCC3 | -86* | ? | -6% | i | ?
Fc1ccc(/C=C/c2nccc3ccccc23)cc1 | . | i | . | 18µM* | .
C=CCn1c(O)c(N=O)c2ccccc21 | ? | i | 1% | i | 11%
CCc1cc(C(=O)Nc2cc(S(=O)(=O)N(CC)CC)ccc2N2CCOCC2)sc1C | -14 | i | -2% | i | ?
COc1cccc(NC(=O)CS(=O)(=O)Cc2nc(-c3ccc(C)cc3)oc2C)c1 | -6 | i | -31% | i | 7%
CC(NC(=O)/C(C#N)=C/c1ccc(OCC(=O)O)cc1)c1ccccc1 (stereo not given) | -2 | i | -1% | i | ?
SMILES | IL1B secr inh | KB-V1 MDR tox | SW480 rereplic | KB-3-1 cytotox | MCF10A rereplic
CCOC(=O)C1C(c2cccc([N+](=O)[O-])c2)C2C(=O)NN=C2CC1(C)O (stereo not given) | -20 | i | 5% | i | 1%
CCOC(=O)/C=C(\C)Sc1cc(=O)oc2ccccc12 | -52* | ? | ? | ? | ?
OCC1(Cc2ccccc2)CCN(Cc2cccc(F)c2F)CC1 | -12 | i | ? | i | -1%
Clc1ccc2c(N3CCCC3)ccnc2c1 | -7 | ? | 1% | i | -3%
COc1ccc2nc(N3CCCC(C(=O)NCCc4ccc(OC)c(OC)c4)C3)sc2c1 (stereo not given) | -1 | i | -3% | i | 9%
Cc1cc(C)n(-c2nc(Nc3ccccc3)nc(-n3nc(C)cc3C)n2)n1 | -2 | i | -10% | i | 5%
Cc1cc2nc(/C(C#N)=C/c3ccncc3)[nH]c2cc1C | -16 | i | 13µM* | i | 23µM*
COc1ccccc1NC(=O)C1CCN(S(=O)(=O)c2ccc3c(c2)oc(=O)n3C)CC1 | . | i | . | i | .
Cc1[nH]n(-c2ncc(-c3ccccc3)s2)c(=O)c1C(c1ccc(Cl)cc1)C(C#N)C#N (stereo not given) | -64* | ? | -1% | i | 18%
C=CCCC(=O)Nc1nc(C)c(-c2csc(Nc3cc(OC)ccc3OC)n2)s1 | -3 | i | 23µM* | ? | ?
CCOc1ccc(C(=O)OCC(=O)Nc2ccc(SC(F)F)cc2)cc1OCC | 0 | i | 2% | i | ?
CCN(CC)S(=O)(=O)c1ccc(NC(=O)C2c3ccccc3Oc3ccccc32)cc1 | 9 | 18µM* | 2% | i | -38%
COc1cccc(/C=C2\SC(=S)N(CCCC(=O)Nc3ccc(C(=O)O)cc3)C2=O)c1 | -13 | ? | 24% | i | 7%
Cn1cnnc1SC1c2cccc3cccc(c23)C1NS(=O)(=O)c1ccc(Cl)cc1 (stereo not given) | 11 | 12µM* | 3% | i | -6%
O=C(Nc1cccc(Cl)c1)Nc1nc(-c2ccccc2)cs1 | 21 | i | 6% | i | 0.82µM*
N#Cc1cc[n+](CC(=O)c2ccc(NC(=O)c3ccccc3)cc2)cc1 | 0 | i | 9% | i | -1%
O=C(NCCC1=CCCCC1)c1coc(=O)c(Br)c1 | 0 | ? | 9.2µM* | ? | 12µM*
Cc1ccc2c(c1)/C(=C/c1ccccc1)C(=O)N2 | -82* | ? | ? | ? | ?
Cc1cc(C)c2c(c1)/C(=N/NC(=O)c1cc(C)oc1C)CCC2 | -3 | i | 2.9µM* | i | ?
CC(=O)OC1CCC2C3CCC4OC(=O)CCC4C3CCC12C (stereo not given) | 20 | i | -5% | ? | 3%
Cc1nn(Cc2ccc(Cl)cc2Cl)c(C)c1NC(=O)NC12CC3CC(CC(C3)C1)C2 | -24 | 15µM* | 3% | ? | ?
COc1ccc(S(=O)(=O)Nc2cccc(C(C)=O)c2)cc1Br | -71* | ? | -1% | i | 1%
Cc1ccc2c(C(=O)CN3CCSCC3)c(C)[nH]c2c1 | -11 | i | 2% | i | -1%
